Measurements reported in PubChem BioAssay (EPA / NIEHS).
Results filed as inconclusive are left out. The source made the active and inactive calls. Rule for the calls, unless noted: active = hit-call score of the fitted dose curve at least 0.9, where 1 is the maximum; inactive = score below 0.9.

Legend:
[1] = read-out: Monocyte Chemoattractant Protein-1 (MCP1), CCL2 (gene 6347); assay: BSK_LPS_MCP1: BioMAP Diversity Plus: LPS Assay for Monocyte Chemoattractant Protein-1 (MCP1) Biomarker Activity (AID 2283081); settings: primary human HUVEC with PBMC; actives raise or lower the signal;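 for AC50: secreted MCP-1 protein quantified by ELISA in culture supernatant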
Procedure, shortened: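 Values derive from bidirectional fitting against DMSO of ELISA-measured MCP-1 in a human primary endothelial and mononuclear cell co-culture, 24 h after chemical addition under LPS activation.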

[2] = BSK_LPS_PGE2: BioMAP Diversity Plus: LPS Assay for Prostaglandin E2 (PGE2) Biomarker Activity (AID 2283082); settings: primary human HUVEC with PBMC; actives raise or lower the signal;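 for AC50: secreted prostaglandin E2 measured by ELISA in LPS-stimulated co-culture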
Procedure, shortened: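 Endpoint derived from bidirectional curve fitting versus DMSO of ELISA-measured PGE2 in LPS-stimulated human primary vascular co-culture (HUVEC with PBMC) harvested at 24 h.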

[3] = read-out: Macrophage colony-stimulating factor (MCSF), CSF1 (gene 1435); assay: BSK_LPS_MCSF: BioMAP Diversity Plus: LPS Assay for Macrophage colony-stimulating factor (MCSF) Biomarker Activity (AID 2283083); settings: primary human HUVEC with PBMC; actives raise or lower the signal
Procedure, shortened: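 Bidirectional fit versus DMSO of ELISA-measured M-CSF in co-cultured human umbilical vein endothelial cells and PBMC, sampled 24 h after dosing.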

[4] = read-out: Tissue Factor, F3 (gene 2152); assay: BSK_LPS_TissueFactor: BioMAP Diversity Plus: LPS Assay for Tissue Factor Biomarker Activity (AID 2283084); settings: primary human HUVEC with PBMC; actives raise or lower the signal
Procedure, shortened: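 Read-out: CD142 ELISA, 24 h. System: LPS-driven human endothelial/PBMC co-culture. Analysis: up- or down-signal fitted against DMSO.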

[5] = read-out: Tumor necrosis factor (Homo sapiens) (UniProt P01375); assay: BSK_LPS_TNFa: BioMAP Diversity Plus: LPS Assay for Tumour Necrosis Factor alpha (TNFa) Biomarker Activity (AID 2283085); settings: primary human HUVEC with PBMC; actives raise or lower the signal
Procedure, shortened: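 Primary human vascular co-culture of HUVEC and PBMC; TNFa ELISA 24 h after treatment, analysed as increase or decrease relative to DMSO control.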

[6] = read-out: Vascular cell adhesion molecule 1 (VCAM1), VCAM1 (gene 7412); assay: BSK_LPS_VCAM1: BioMAP Diversity Plus: LPS Assay for Vascular cell adhesion molecule 1 (VCAM1) Biomarker Activity (AID 2283086); settings: primary human HUVEC with PBMC; actives raise or lower the signal
Procedure, shortened: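 Primary human vascular co-culture (umbilical vein endothelium plus PBMC) stimulated with LPS received chemical; 24 h later VCAM-1 was read by ELISA. Overt cytotoxicity was assessed by sulforhodamine B staining of parallel cultures at the same time point.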

[7] = read-out: CD40, CD40 (gene 958); assay: BSK_SAg_CD40: BioMAP Diversity Plus: SAg Assay for CD40 Biomarker Activity (AID 2283088); settings: primary human HUVEC with PBMC; actives raise or lower the signal
Procedure, shortened: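 Endpoint derived by fitting increases or decreases versus DMSO controls. CD40 is detected by fluorescence ELISA in a human vascular co-culture of endothelium and PBMC at 24 h.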

[8] = read-out: CD69, CD69 (gene 969); assay: BSK_SAg_CD69: BioMAP Diversity Plus: SAg Assay for CD69 Biomarker Activity (AID 2283089); settings: primary human HUVEC with PBMC; actives raise or lower the signal;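 for AC50: cell surface CD69 protein quantified by ELISA with fluorescence detection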
Procedure, shortened: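 Values derive from bidirectional fitting relative to DMSO vehicle. Cells: umbilical vein endothelium plus peripheral blood mononuclear cells, treated 24 h before fluorescent ELISA for CD69.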

[9] = read-out: Monocyte Chemoattractant Protein-1 (MCP1), CCL2 (gene 6347); assay: BSK_SAg_MCP1: BioMAP Diversity Plus: SAg Assay for Monocyte Chemoattractant Protein-1 (MCP1) Biomarker Activity (AID 2283090); settings: primary human HUVEC with PBMC; actives raise or lower the signal
Procedure, shortened: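 MCP-1 levels in the endothelial–PBMC SAg co-culture were quantified by ELISA at 24 h post-dosing; both increases and decreases versus DMSO scored. Cytotoxicity monitored by SRB total protein in parallel cultures.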

[10] = read-out: E-selectin (Homo sapiens) (UniProt P16581); assay: BSK_SAg_Eselectin: BioMAP Diversity Plus: SAg Assay for Eselectin Biomarker Activity (AID 2283091); settings: primary human HUVEC with PBMC; actives raise or lower the signal
Procedure, shortened: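 Endpoint values derive from bidirectional fitting relative to DMSO, using ELISA-measured E-selectin in a human vascular co-culture (umbilical vein endothelium plus PBMC) sampled 24 h after dosing.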

[11] = read-out: Monokine induced gamma interferon (MIG), CXCL9 (gene 4283); assay: BSK_SAg_MIG: BioMAP Diversity Plus: SAg Assay for Monokine induced gamma interferon (MIG) Biomarker Activity (AID 2283092); settings: primary human HUVEC with PBMC; actives raise or lower the signal
Procedure, shortened: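 Values reflect bidirectional fitting of ELISA-measured MIG against DMSO vehicle, taken 24 h after dosing of a co-culture of human umbilical vein endothelial cells and peripheral blood mononuclear cells.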

[12] = BSK_SAg_PBMCCytotoxicity: PBMC Cytotoxicity Assessment in the BioMAP Diversity Plus: SAg Assay (AID 2283093); settings: primary human HUVEC with PBMC;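 note: PBMC viability measured as Alamar Blue reduction fluorescence at 546/580 nm; fitted both ways against DMSO so a hit may be loss or gain of signal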;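 for AC50: PBMC superantigen activated with SEB plus TSST-1 one hour after compound addition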
Procedure, shortened: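 Human umbilical vein endothelial cells co-cultured with PBMC; PBMC (75,000/well) pre-treated with compound 1 h, then activated with SEB and TSST-1 (20 ng/mL final each) for 90 h. Alamar Blue added 6 h, fluorescence 546/580 nm; bidirectional fit versus DMSO.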

[13] = read-out: Interleukin-8 (IL8), CXCL8 (gene 3576); assay: BSK_SAg_IL8: BioMAP Diversity Plus: SAg Assay for Interleukin-8 (IL8) Biomarker Activity (AID 2283094); settings: primary human HUVEC with PBMC; actives raise or lower the signal
Procedure, shortened: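 In this co-culture of human umbilical vein endothelium with peripheral blood mononuclear cells, IL-8 is assayed by ELISA at 24 h. DMSO serves as baseline for bidirectional curve fitting.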

[14] = BSK_SAg_Proliferation: Cell Proliferation Assessment in the BioMAP Diversity Plus: SAg Assay (AID 2283095); settings: primary human HUVEC with PBMC;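 note: relative cell number as total protein by SRB absorbance in sub-confluent culture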
Procedure, shortened: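 Readout is SRB-stained protein (560 nm) in a primary human HUVEC and PBMC co-culture; sub-confluent cultures are read at 96 h. Activity is fitted bidirectionally using DMSO as baseline.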

[15] = BSK_SAg_SRB: Viability Assessment in the BioMAP Diversity Plus: SAg Assay (AID 2283096); settings: primary human HUVEC with PBMC;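 note: cells read one day after compound addition; hits may be either gain or loss of signal compared with DMSO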
Procedure, shortened: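 Endothelial/PBMC primary human co-culture; compound 24 h; fix 10% TCA, stain 0.1% SRB, A560; protein content as cytotoxicity proxy; bidirectional curve fit, DMSO = baseline.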

[16] = molecular target: human CYP19A1, CYP19A1 (gene 1588) (UniProt P11511); assay: NVS_ADME_hCYP19A1: NovaScreen (NVS) CYP450-related Enzyme Activity (ADME) Assay for human CYP19A1 (AID 2283098; active = hit-call score of the fitted dose curve at least 0.9, where 1 is the maximum;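 for AC50: potency for inhibitors seen as loss of fluorescent enzyme signal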)
Chain of human CYP19A1, CYP19A1 (gene 1588) (P11511 whole entry, looked up): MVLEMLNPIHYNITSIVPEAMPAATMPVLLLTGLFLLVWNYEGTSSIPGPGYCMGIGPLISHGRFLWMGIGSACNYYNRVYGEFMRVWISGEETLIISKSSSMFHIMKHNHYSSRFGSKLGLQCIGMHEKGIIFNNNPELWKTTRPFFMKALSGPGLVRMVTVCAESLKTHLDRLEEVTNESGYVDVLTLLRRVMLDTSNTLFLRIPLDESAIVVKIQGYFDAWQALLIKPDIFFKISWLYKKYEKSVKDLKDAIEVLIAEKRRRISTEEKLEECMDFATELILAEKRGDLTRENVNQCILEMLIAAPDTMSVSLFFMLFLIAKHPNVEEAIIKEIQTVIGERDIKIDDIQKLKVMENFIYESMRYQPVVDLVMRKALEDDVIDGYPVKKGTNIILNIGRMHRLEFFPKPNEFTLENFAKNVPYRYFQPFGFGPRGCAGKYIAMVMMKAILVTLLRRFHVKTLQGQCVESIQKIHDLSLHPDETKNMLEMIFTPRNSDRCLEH
Procedure, shortened: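 Cell-free enzyme assay with recombinant protein and a specific fluorogenic substrate, read by fluorescence intensity 0.5 h after dosing. Primary screen ran in duplicate at 10 uM; actives were retested in concentration series. Loss of signal versus acetonitrile baseline.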

[17] = molecular target: human CYP2A6, CYP2A6 (gene 1548) (UniProt P11509); assay: NVS_ADME_hCYP2A6: NovaScreen (NVS) CYP450-related Enzyme Activity (ADME) Assay for human CYP2A6 (AID 2283099; active = hit-call score of the fitted dose curve at least 0.9, where 1 is the maximum)
Chain of human CYP2A6, CYP2A6 (gene 1548) (P11509 whole entry, looked up): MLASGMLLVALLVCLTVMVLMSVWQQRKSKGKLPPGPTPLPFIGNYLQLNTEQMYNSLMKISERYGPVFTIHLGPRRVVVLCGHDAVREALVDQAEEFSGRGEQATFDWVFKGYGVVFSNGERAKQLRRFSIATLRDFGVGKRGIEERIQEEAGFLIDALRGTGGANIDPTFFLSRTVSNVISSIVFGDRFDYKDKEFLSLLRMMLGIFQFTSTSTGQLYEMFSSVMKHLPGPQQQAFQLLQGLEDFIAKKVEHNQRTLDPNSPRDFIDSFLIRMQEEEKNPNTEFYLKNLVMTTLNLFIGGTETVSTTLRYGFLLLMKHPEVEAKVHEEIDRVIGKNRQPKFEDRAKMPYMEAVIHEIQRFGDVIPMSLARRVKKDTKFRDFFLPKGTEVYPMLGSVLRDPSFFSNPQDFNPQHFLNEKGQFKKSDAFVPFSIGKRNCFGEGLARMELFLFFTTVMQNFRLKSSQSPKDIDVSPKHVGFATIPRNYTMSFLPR
Procedure, shortened: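 Loss of fluorescence signal relative to acetonitrile vehicle reported CYP2A6 inhibition in a cell-free system using insect-cell-derived enzyme. Readings were taken at 0.5 h; top concentration in follow-up dose series was 20 uM.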

[18] = molecular target: human CYP2B6, CYP2B6 (gene 1555) (UniProt P20813); assay: NVS_ADME_hCYP2B6: NovaScreen (NVS) CYP450-related Enzyme Activity (ADME) Assay for human CYP2B6 (AID 2283101; active = hit-call score of the fitted dose curve at least 0.9, where 1 is the maximum)
Chain of human CYP2B6, CYP2B6 (gene 1555) (P20813 whole entry, looked up): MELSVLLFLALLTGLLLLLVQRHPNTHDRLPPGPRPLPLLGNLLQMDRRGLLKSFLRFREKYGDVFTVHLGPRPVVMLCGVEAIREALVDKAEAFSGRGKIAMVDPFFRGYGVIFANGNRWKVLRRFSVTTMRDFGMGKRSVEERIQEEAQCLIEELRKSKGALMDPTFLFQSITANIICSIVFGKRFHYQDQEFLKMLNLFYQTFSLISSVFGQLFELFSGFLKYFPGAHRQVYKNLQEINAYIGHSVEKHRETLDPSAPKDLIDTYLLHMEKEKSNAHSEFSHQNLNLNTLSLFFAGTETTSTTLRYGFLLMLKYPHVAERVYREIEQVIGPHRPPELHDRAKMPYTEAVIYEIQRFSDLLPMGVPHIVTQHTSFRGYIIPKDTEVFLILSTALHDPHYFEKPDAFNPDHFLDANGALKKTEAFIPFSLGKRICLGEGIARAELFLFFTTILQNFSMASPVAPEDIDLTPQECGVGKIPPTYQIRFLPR
Procedure, shortened: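 Compounds were first screened in duplicate at 10 uM against recombinant enzyme, with the fluorescent product measured after 1 hour. Active compounds were retested over a concentration series. Loss of fluorescence versus acetonitrile control was scored as reduced enzyme activity.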

[19] = molecular target: human CYP1A1, CYP1A1 (gene 1543) (UniProt P04798); assay: NVS_ADME_hCYP1A1: NovaScreen (NVS) CYP450-related Enzyme Activity (ADME) Assay for human CYP1A1 (AID 2283100; active = hit-call score of the fitted dose curve at least 0.9, where 1 is the maximum)
Chain of human CYP1A1, CYP1A1 (gene 1543) (P04798 whole entry, looked up): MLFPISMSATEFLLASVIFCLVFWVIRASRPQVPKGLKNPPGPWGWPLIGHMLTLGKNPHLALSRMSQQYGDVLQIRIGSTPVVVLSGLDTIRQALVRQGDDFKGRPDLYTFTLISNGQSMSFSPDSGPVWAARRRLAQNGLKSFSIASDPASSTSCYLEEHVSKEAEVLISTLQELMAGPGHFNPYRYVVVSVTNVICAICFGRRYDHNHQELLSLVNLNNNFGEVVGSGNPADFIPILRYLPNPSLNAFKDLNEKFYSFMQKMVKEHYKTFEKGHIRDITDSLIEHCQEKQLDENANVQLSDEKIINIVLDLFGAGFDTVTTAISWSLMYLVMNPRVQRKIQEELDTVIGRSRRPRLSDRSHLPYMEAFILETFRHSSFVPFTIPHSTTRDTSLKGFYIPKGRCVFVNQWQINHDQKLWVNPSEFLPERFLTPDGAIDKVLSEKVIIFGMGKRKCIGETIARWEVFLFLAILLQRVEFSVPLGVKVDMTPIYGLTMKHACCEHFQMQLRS
Procedure, shortened: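 Inhibition of recombinant CYP1A1 turnover was assessed fluorometrically in a biochemical format 1 h after compound exposure. Testing began at 10 uM in duplicate and progressed to concentration series reaching 20 uM, with on-plate positive and negative controls.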

Measured: AC50

Chain of Tumor necrosis factor (Homo sapiens) (P01375 whole entry, looked up): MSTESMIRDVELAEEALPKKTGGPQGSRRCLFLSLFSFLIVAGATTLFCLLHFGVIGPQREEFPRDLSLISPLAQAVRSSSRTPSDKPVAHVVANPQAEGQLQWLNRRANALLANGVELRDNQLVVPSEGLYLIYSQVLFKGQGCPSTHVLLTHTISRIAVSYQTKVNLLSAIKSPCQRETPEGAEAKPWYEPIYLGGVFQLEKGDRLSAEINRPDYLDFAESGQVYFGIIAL
Chain of E-selectin (Homo sapiens) (P16581 whole entry, looked up): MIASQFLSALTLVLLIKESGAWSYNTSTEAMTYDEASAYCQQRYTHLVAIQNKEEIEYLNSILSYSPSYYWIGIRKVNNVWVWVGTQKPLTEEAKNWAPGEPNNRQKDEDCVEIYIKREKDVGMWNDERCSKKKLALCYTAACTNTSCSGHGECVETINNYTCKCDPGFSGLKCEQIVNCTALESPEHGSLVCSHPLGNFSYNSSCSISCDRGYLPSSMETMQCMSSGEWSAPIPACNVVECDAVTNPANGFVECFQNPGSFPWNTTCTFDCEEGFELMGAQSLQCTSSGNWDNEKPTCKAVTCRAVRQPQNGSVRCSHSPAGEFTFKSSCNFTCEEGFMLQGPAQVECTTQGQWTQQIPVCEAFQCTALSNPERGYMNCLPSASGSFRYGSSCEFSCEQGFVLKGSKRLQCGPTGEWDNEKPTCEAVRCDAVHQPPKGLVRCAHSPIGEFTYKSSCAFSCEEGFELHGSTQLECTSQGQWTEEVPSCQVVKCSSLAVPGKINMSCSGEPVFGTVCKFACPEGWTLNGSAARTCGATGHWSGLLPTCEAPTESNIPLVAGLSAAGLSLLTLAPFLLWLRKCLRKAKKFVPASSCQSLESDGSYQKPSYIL

CC[C@H](c1ccc(O)cc1)[C@@H](CC)c1ccc(O)cc1
active: [1] 33.8 µM | [2] 38.1 µM | [3] 22.4 µM | [4] 32 µM | [5] 30.6 µM | [6] 29 µM | [7] 20.7 µM | [8] 20.6 µM | [9] 23.9 µM | [10] 17.9 µM | [11] 32.6 µM | [12] 31.1 µM | [13] 20.2 µM | [14] 19.2 µM | [15] 31.4 µM | [16] 1.77 µM

COC(=O)CCCCC(=O)OC
not listed: [16] | [17] | [18] | [19]
inactive: all other assays above

O=[N+]([O-])c1ccc(O)cc1
not listed: [16] | [19]
inactive: all other assays above

CCC(=C(c1ccc(O)cc1)c1ccc(OCCN(C)C)cc1)c1ccccc1
active: [1] 9.72 µM | [2] 19.8 µM | [3] 7.5 µM | [4] 13 µM | [5] 13.6 µM | [6] 12.6 µM | [7] 11.1 µM | [8] 9.48 µM | [9] 11.1 µM | [10] 18.7 µM | [11] 13.2 µM | [13] 10.2 µM | [14] 5.91 µM | [15] 8.31 µM

Cc1cc(CCN2CCN(c3nsc4ccccc34)CC2)cc2c1NC(=O)CC2(C)C
inactive: [16] | [19]
active: [1] 26.8 µM | [2] 5.37 µM | [3] 15.3 µM | [4] 32.8 µM | [5] 8.98 µM | [6] 26 µM | [7] 14.2 µM | [8] 14.4 µM | [9] 11.3 µM | [10] 11.8 µM | [11] 17.3 µM | [13] 20 µM | [14] 8.05 µM | [15] 33.9 µM

CC(O)CO (configuration not stated)
not listed: [12] | [16] | [17] | [18] | [19]
inactive: all other assays above
